Source: PubChem BioAssay (EPA / NIEHS)
Where “and” joins values, the source holds several entries; their conditions need not be identical. Equal values may be shown once. Inconclusive results are not listed. A structure can be active in one record and inactive in another. Calls of active or inactive are those of the source. How the source made its calls: active means hit-call score of the fitted dose curve at least 0.9, where 1 is the maximum; inconclusive means response in the unintended direction; inactive means score below 0.9.

How the values were obtained:
[1] = system: frog Estrogen Receptor (ER), gene 398734; assay: ATG_frER1_XSP2: Attagene TRANS-FACTORIAL Multi-Species (XSP2) HepG2 Assay for frog Estrogen Receptor (ER) (AID 2283821);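 further: hits raise reporter mRNA above DMSO baseline so potency means agonist or activator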
Method in brief: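 HepG2 cells transiently transfected with GAL4-UAS reporter units expressing a chimeric frog ER-Gal4 protein; 24 h exposure. Reporter mRNA quantified by RT-PCR, fluorescent labelling and capillary electrophoresis; gain of signal fitted against DMSO baseline.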

[2] = system: zebrafish Estrogen Receptor (ER2b), gene 317733; assay: ATG_zfER2b_XSP2: Attagene TRANS-FACTORIAL Multi-Species (XSP2) HepG2 Assay for zebrafish Estrogen Receptor (ER2b) (AID 2283823);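 further: fitted upward as reporter gain over DMSO so potency reflects activation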
Method in brief: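 HepG2 human liver cells transiently transfected with multiplexed GAL4-UAS reporter units expressing chimeric NR-Gal4 proteins; compounds dosed for 24 h. Reporter mRNA quantified by RT-PCR, 6-FAM labelling and capillary electrophoresis; gain-of-signal fitted against DMSO baseline.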

[3] = system: frog Androgen Receptor (AR), gene 399456; assay: ATG_frAR_XSP2: Attagene TRANS-FACTORIAL Multi-Species (XSP2) HepG2 Assay for frog Androgen Receptor (AR) (AID 2283824);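 further: actives raise reporter signal above DMSO so AC50 reflects agonist-like induction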
Method in brief: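 HepG2 cells transiently transfected with GAL4-UAS reporter units and frog (Xenopus laevis) AR-Gal4 chimera; reporter mRNA measured 24 h after dosing by RT-PCR and capillary electrophoresis. Gain of signal fitted relative to DMSO baseline.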

[4] = system: frog Estrogen Receptor (ER2), gene 100174814; assay: ATG_frER2_XSP2: Attagene TRANS-FACTORIAL Multi-Species (XSP2) HepG2 Assay for frog Estrogen Receptor (ER2) (AID 2283828)
Method in brief: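 HepG2 cells transiently transfected with multiplexed GAL4-UAS reporter units expressing chimeric frog ER2–Gal4 protein; reporter mRNA measured 24 h after chemical dosing by RT-PCR, fluorescent labeling and capillary electrophoresis. Gain-of-signal fitted relative to DMSO baseline.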

[5] = biological target: Peroxisome proliferator-activated receptor gamma (Homo sapiens) (UniProt P37231); assay: ATG_hPPARg_XSP2: Attagene TRANS-FACTORIAL Multi-Species (XSP2) HepG2 Assay for human Peroxisome Proliferator-activated Receptor gamma (PPARg) (AID 2283829);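 further: actives raise reporter mRNA above DMSO so AC50 reflects PPARg activation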
Sequence of Peroxisome proliferator-activated receptor gamma (Homo sapiens) (P37231 whole entry, looked up, the tested form may be a part): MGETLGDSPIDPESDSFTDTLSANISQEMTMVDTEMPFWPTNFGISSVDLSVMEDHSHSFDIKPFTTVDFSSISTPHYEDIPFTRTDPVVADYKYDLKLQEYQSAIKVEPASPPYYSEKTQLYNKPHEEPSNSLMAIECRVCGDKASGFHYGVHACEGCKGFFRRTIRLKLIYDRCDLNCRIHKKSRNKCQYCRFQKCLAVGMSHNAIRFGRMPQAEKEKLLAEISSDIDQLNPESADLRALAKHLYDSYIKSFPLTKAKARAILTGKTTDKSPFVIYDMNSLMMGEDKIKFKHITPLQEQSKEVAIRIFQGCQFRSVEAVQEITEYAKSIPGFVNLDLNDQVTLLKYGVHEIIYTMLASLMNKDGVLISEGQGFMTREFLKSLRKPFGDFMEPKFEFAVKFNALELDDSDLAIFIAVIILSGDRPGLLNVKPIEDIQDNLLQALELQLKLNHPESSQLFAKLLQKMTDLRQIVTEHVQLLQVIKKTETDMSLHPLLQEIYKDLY
Method in brief: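 Reporter transcripts were measured by RT-PCR, fluorescent labeling, HpaI digestion and capillary electrophoresis, relative to DMSO, 24 h post-dosing. Transiently transfected HepG2 expressed NR-Gal4 chimeras regulating GAL4-UAS reporters; medium contained 3 nM 6-alpha-fluorotestosterone plus 1.5 nM norgestrel.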

[6] = biological target: mouse Peroxisome Proliferator-activated Receptor gamma (PPARg), Pparg (gene 19016) (UniProt P37238); assay: ATG_mPPARg_XSP2: Attagene TRANS-FACTORIAL Multi-Species (XSP2) HepG2 Assay for mouse Peroxisome Proliferator-activated Receptor gamma (PPARg) (AID 2283830);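 further: hits are gains in reporter mRNA above DMSO so AC50 marks activation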
Sequence of mouse Peroxisome Proliferator-activated Receptor gamma (PPARg), Pparg (gene 19016) (P37238 whole entry, looked up, the tested form may be a part): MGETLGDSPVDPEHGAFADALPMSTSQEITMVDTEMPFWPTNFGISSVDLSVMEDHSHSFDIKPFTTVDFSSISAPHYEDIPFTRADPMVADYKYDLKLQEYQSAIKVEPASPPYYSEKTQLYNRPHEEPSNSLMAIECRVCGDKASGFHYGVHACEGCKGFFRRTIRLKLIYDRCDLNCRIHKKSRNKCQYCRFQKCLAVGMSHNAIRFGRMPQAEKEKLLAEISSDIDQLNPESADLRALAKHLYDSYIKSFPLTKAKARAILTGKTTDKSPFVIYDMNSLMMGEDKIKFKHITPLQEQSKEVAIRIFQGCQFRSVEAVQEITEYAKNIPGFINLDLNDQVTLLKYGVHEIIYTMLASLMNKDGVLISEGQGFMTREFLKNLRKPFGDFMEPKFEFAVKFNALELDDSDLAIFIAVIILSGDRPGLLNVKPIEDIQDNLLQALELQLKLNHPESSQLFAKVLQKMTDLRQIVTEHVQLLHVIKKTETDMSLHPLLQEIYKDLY
Method in brief: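 HepG2 cells transiently transfected with GAL4-UAS reporter units for chimeric NR-Gal4 proteins including mouse PPARg, exposed 24 h; medium contained 3 nM 6-alpha-fluorotestosterone and 1.5 nM norgestrel. Reporter mRNA quantified by RT-PCR, HpaI digestion and capillary electrophoresis, vs DMSO.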

[7] = biological target: Nuclear receptor subfamily 1 group I member 2 (Mus musculus) (UniProt O54915); assay: ATG_mPXR_XSP2: Attagene TRANS-FACTORIAL Multi-Species (XSP1) HepG2 Assay for mouse Pregnane X Receptor (PXR) (AID 2283831)
Sequence of Nuclear receptor subfamily 1 group I member 2 (Mus musculus) (O54915 whole entry, looked up, the tested form may be a part): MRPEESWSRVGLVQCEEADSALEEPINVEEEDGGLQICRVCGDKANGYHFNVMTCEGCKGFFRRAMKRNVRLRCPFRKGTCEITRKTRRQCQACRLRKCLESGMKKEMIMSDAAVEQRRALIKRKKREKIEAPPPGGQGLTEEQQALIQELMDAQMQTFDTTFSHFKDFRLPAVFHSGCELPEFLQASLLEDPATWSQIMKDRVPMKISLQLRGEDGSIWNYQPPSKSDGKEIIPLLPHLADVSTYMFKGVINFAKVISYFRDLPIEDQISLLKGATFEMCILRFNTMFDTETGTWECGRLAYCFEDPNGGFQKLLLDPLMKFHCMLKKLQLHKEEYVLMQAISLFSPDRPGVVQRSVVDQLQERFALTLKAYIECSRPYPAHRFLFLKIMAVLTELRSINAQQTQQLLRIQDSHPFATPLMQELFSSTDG
Method in brief: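 Reporter transcripts measured after 24 h dosing by RT-PCR with 6-FAM labelling, HpaI digestion and capillary electrophoresis. Transiently transfected HepG2 with NR-Gal4 chimeras; increase over DMSO baseline scored.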

[8] = biological target: zebrafish Thyroid Hormone Receptor alpha (TRa), thraa (gene 30670) (UniProt Q98867); assay: ATG_zfTRa_XSP2: Attagene TRANS-FACTORIAL Multi-Species (XSP1) HepG2 Assay for zebrafish Thyroid Hormone Receptor alpha (TRa) (AID 2283832);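 further: actives raise zebrafish TRa-Gal4 reporter transcript above DMSO baseline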
Sequence of zebrafish Thyroid Hormone Receptor alpha (TRa), thraa (gene 30670) (Q98867 whole entry, looked up, the tested form may be a part): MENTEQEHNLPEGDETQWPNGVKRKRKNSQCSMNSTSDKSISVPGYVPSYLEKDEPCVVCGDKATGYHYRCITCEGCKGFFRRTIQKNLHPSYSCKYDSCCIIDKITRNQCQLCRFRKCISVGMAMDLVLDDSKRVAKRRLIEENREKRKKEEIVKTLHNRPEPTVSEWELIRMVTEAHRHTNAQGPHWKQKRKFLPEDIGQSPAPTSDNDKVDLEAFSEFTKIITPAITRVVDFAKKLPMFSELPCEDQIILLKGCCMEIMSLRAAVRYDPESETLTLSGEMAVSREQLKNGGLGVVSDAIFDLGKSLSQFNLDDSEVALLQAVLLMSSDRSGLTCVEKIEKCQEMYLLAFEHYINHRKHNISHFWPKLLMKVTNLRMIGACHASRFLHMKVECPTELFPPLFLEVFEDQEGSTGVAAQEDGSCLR
Method in brief: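 Chimeric receptor-Gal4 activity was assessed in transfected human liver HepG2 cells 24 h after dosing, using reporter transcript levels detected by RT-PCR and capillary electrophoresis. DMSO served as baseline.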

[9] = ATG_M_19_XSP2: Attagene TRANS-FACTORIAL Multi-Species (XSP2) HepG2 Assay for M32 Transcription Factor (Internal Marker) (AID 2283822)
Method in brief: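 Internal background marker in a multi-species nuclear receptor TRANS panel: transfected HepG2 cells exposed 24 h, with 3 nM 6-alpha-fluorotestosterone and 1.5 nM norgestrel present. Readout is RT-PCR of reporter transcripts resolved by capillary electrophoresis, gain-of-signal versus DMSO.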

[10] = system: zebrafish Androgen Receptor (AR), gene 100005148; assay: ATG_zfAR_XSP2: Attagene TRANS-FACTORIAL Multi-Species (XSP2) HepG2 Assay for zebrafish Androgen Receptor (AR) (AID 2283825);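 further: hits raise reporter mRNA above DMSO so AC50 reflects agonist-type gain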
Method in brief: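 Zebrafish AR–GAL4 chimera transiently expressed with GAL4-UAS reporter in HepG2 cells, co-stimulated with 3 nM 6-alpha-fluorotestosterone and 1.5 nM norgestrel; 24 h dosing, reporter mRNA read by RT-PCR/capillary electrophoresis versus DMSO.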

SMILES | AC50 [1] | AC50 [2] | AC50 [3] | AC50 [4] | AC50 [5] | AC50 [6] | outcome [7] | outcome [8] | AC50 [7] | outcome [5] | outcome [6] | outcome [9] | outcome [10] | outcome [1] | AC50 [8]
O=c1c(O)c(-c2ccc(O)cc2)oc2cc(O)cc(O)c12 | 2.48 µM (active) and 1.49 µM (active) | 2.83 µM (active) and 1.85 µM (active) | 2.89 µM (active) and 1.82 µM (active) | 1.75 µM (active) and 945 nM (active) | 12.5 µM (active) and 7.02 µM (active) | 12 µM (active) | inactive | inactive | – | – | – | – | – | – | –
OCc1cccc(Oc2ccccc2)c1 | 27 µM (active) and 27.1 µM (active) | 46.5 µM (active) and 12.4 µM (active) | – | 27.5 µM (active) and 9.21 µM (active) | 60.3 µM (active) and 36.7 µM (active) | 40.6 µM (active) and 34.9 µM (active) | inactive | inactive | 57.4 µM (active) | – | – | – | – | – | –
Cc1cc(=O)oc2cc(N(C)C)ccc12 | 19.2 µM (active) and 27.6 µM (active) | 77.1 µM (active) and 100 µM (active) | – | 48.9 µM (active) | 24.8 µM (active) and 17 µM (active) | 33.5 µM (active) and 27.8 µM (active) | – | inactive | 4.03 µM (active) and 6.44 µM (active) | – | – | – | – | – | –
Clc1ccc(C(c2ccccc2Cl)C(Cl)Cl)cc1 (stereo not drawn) | 2.74 µM (active) and 4.46 µM (active) | 2.37 µM (active) and 1.97 µM (active) | – | 1.34 µM (active) and 1.64 µM (active) | – | – | – | inactive | 5.19 µM (active) and 5.09 µM (active) | inactive | inactive | – | – | – | –
CCCCC(CC)COC(=O)c1ccc(O)cc1 (stereo not drawn) | 49.9 µM (active) | 16.3 µM (active) | – | – | – | – | – | inactive | 56.4 µM (active) | – | – | inactive | inactive | – | –
BrCc1cccc(Oc2ccccc2)c1 | 7.78 µM (active) and 26.9 µM (active) | 34.9 µM (active) and 12.4 µM (active) | – | 15.7 µM (active) and 10.2 µM (active) | 58.6 µM (active) and 35.6 µM (active) | 66.6 µM (active) and 39 µM (active) | inactive | inactive | 27.7 µM (active) | – | – | – | – | – | –
Oc1ccc2cc(SSc3ccc4cc(O)ccc4c3)ccc2c1 | – | 2.56 µM (active) and 2.52 µM (active) | 26.3 µM (active) | 925 nM (active) and 696 nM (active) | 4.81 µM (active) and 4.29 µM (active) | 7.19 µM (active) and 5.11 µM (active) | – | inactive | 36.2 µM (active) and 20.8 µM (active) | – | – | – | – | inactive | 156 µM (active)
